Laboratory results: PubChem BioAssay (NCI)
Compounds without any hit were thinned out: in the full panel of roughly 83,000, 20% have a hit.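 Growth was measured after 48 h exposure to one concentration of compound in 96-well plates. Values under 10 count as active.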 A number with no mark means an inactive call. Activity calls are given as the source filed them.

Experiments:
Assay in all cases: NCI-60 one-dose screen, 48 h (100 = growth as untreated, 0 = no growth, -100 = all killed)
Conditions in all cases: 10 µM unless noted
[1] = tested on: HCT-15 colon
[2] = tested on: HT29 colon
[3] = tested on: SNB-75 CNS
[4] = tested on: SNB-19 CNS
[5] = tested on: U251 CNS
[6] = tested on: PC-3 prostate
[7] = tested on: SK-MEL-5 melanoma
[8] = tested on: UACC-62 melanoma
[9] = tested on: LOX IMVI melanoma
[10] = tested on: SK-MEL-28 melanoma

Compound	growth [1]	growth [2]	growth [3]	growth [4]	growth [5]	growth [6]	growth [7]	growth [8]	growth [9]	growth [10]
Cc1ccc(-c2nc(N3CCN(CC(=O)Nc4ccc(Cl)cc4)CC3)c3ccccc3n2)cc1	79.9%	80.8%	77.7%	93.1%	92.5%	80.6%	89%	75.9%	97.4%	99.8%
CCOC(=O)CC1C(COC(=O)NC)OC(n2cnc3c(NC(=O)Nc4ccccc4)ncnc32)C1O[Si](C)(C)C(C)(C)C (stereo not drawn)	52.2%	8.8% (active)	45.4%	99.1%	52%	32.4%	23.5%	65.1%	48.6%	–
COc1cccc2c(=O)c3c(sc12)c(N1CCNCC1)nc1ccccc13	37.3%	0.0883% (active)	79.2%	80%	12.2%	68.3%	95.3%	105%	-29.3% (active)	–
COc1ccc(-c2csc(NC(=O)N3CCN(c4cc5c(cc4F)c(=O)c(C(=O)O)cn5C4CC4)CC3)n2)cc1	14.6%	2.34% (active)	-2.38% (active)	20.8%	6.54% (active)	-0.577% (active)	-39.9% (active)	-14.2% (active)	-76.4% (active)	33.7%
C(=N/Nc1ncnc2nc[nH]c12)/c1ccccn1	35.4%	58.8%	75.5%	53.8%	32.6%	31%	16.9%	27%	19.1%	–
COC1=C(C)C(=O)c2c(c(CCCl)c3n2CCC3O)C1=O (stereo not drawn)	2.73% (active)	-4.05% (active)	-45.3% (active)	2.57% (active)	-3.61% (active)	-2.49% (active)	-51% (active)	-60.5% (active)	-23.5% (active)	–
CCCCCCCCCCCCCCCCCCOc1ccccc1CCCOP(=O)(O)OCC[N+](C)(C)C	51.3%	12.7%	83.3%	33.7%	39.4%	0.281% (active)	80.9%	55.7%	58.1%	–
Cc1cc2nc3ccc(N=Nc4ccc(N(C)C)cc4)cc3n(-c3ccccc3)c-2cc1=N	-77.2% (active)	-67% (active)	-84% (active)	-93.7% (active)	-69.4% (active)	-72.3% (active)	-95.3% (active)	-76.7% (active)	-66.5% (active)	–
CC1=C(C)C(=O)C(Nc2cccc(C(=O)OC(C)(C)C)c2)=C(Br)C1=O	73.2%	118%	59.7%	84.6%	90.7%	71.7%	96%	79.2%	34.9%	–
COc1cc(/C=C2\C(=O)Nc3ccc(Br)cc32)cc(OC)c1OC	38.6%	24.4%	36.5%	81%	51%	60.4%	56.9%	51.6%	57.2%	80.2%
O=C1/C(=C/c2ccc(F)cc2)Sc2c(Br)cccc21	75.8%	100%	87.7%	95.6%	70.4%	70.4%	88.1%	55.7%	82%	110%
COc1ccc2sc3c(NCCO)nc4ccccc4c3c(=O)c2c1	81%	101%	103%	95.4%	93.1%	91.4%	93.7%	94.5%	88%	122%
CCCCn1c(=O)c(-c2cc(-c3ccc(Cl)cc3)nc(-c3ccc(Cl)cc3)c2)cc2ccc(Cl)cc21	105%	109%	86.4%	96.1%	101%	94.6%	104%	95.4%	98.1%	106%
O=[N+]([O-])c1ccccc1NCSc1ccc(Cl)cc1	89.7%	108%	87.3%	103%	85.8%	56.2%	99.9%	89.2%	52.7%	107%
COc1cccc(-c2nc(-c3ccc(NC(=O)C(C)C)cc3)[nH]c2-c2ccnc(Br)c2)c1	7.17% (active)	23%	10.5%	44.6%	32%	18.7%	6.14% (active)	37.1%	15.2%	47%
c1cc(NCCc2ccncc2)nc(-n2cnc3ccccc32)c1	90.1%	92.7%	112%	99.9%	82.2%	83%	93.7%	91.2%	79.4%	109%
COc1c(C2CC(=O)Nc3c2c(C)nn3-c2nc3ccccc3[nH]2)cc2c(c1OC)OCO2 (stereo not drawn)	37.2%	20.5%	44.2%	49.6%	31.5%	48.4%	31.9%	55.2%	46.7%	44.2%
c1ccc(-c2nc3nonc3nc2-c2ccccc2)cc1	68.3%	82.7%	65.4%	77.8%	58.3%	46.5%	63.8%	58.7%	56%	90.3%
CCOC(=O)Cn1c(C)c(/C=N/NC(=O)c2cc3c(ccc4ccccc43)o2)c2ccccc21	11%	3.63% (active)	2.97% (active)	18%	15.9%	10.5%	7.35% (active)	35.4%	24.9%	45.2%
C=C1C(=O)O[C@H]2[C@H]1CC/C(COC(=O)CCSSCCC(=O)OC/C1=C/CC[C@@]3(C)O[C@H]3[C@H]3OC(=O)C(=C)[C@@H]3CC1)=C\CC[C@@]1(C)O[C@@H]21	-74.2% (active)	-78.7% (active)	52.5%	39.2%	-12% (active)	-11.6% (active)	41.7%	36.7%	-75.8% (active)	-42.8% (active)
COc1cc(OCc2cccc(-c3ccc(C(O)c4nccs4)cc3)c2C)cc(OC)c1CNCCNC(C)=O (stereo not drawn)	97.7%	92.9%	85%	94.9%	91.1%	90.2%	91.8%	90%	94.8%	94.8%
COc1cc(/C=C/c2c(C(C)=O)c(C)nc3ccccc23)cc(OC)c1OC	25.4%	17.6%	-34.5% (active)	39.4%	39%	32.5%	31.4%	39.8%	38.9%	53.9%
CNc1nc2c(s1)C(c1cc(F)ccc1F)CC(=O)N2 (stereo not drawn)	42%	82.4%	32.4%	72.2%	67.6%	81.1%	64.5%	50.1%	73.4%	69.6%
O=C(O)CCC(=O)Nc1nnc(-c2ccccc2)s1	93.7%	106%	87.8%	105%	105%	94.8%	103%	97.8%	99.5%	107%
COc1ccc(C2NC(=O)C(C#N)c3c2sc2c(F)cccc32)c(OC)c1 (stereo not drawn)	36.3%	66.1%	-5.26% (active)	44.2%	39.3%	56.8%	81.8%	42.3%	39.7%	55.1%
C=C1C(=O)O[C@H]2[C@H]1CC/C(COC(=O)CCC(=O)NCCOCCOCC(=O)Nc1ccc(OC)c(C(N)=O)c1O)=C\CC[C@@]1(C)O[C@@H]21	92.3%	101%	95.6%	99%	94.9%	101%	102%	89.2%	87.7%	93.2%
Cc1nn(-c2ccccc2)c(-n2ccnc2)c1/C=N/Nc1nc(-c2ccc(Cl)c(Cl)c2)cs1	23.8%	17.1%	-2.39% (active)	46%	53.1%	28.8%	26.5%	71.4%	20.1%	58.1%
